Calls of active or inactive are those of the source.
Tests used:
[1] = system: Plasmodium falciparum Sir2 (PF13_0152, Sir2A); assay: Plasmodium falciparum Sir2A binding compounds – biochemical, small-molecule microarray, 635 nm fluorescence, primary screen (AID 1098); settings: fluorescence 635 nm, higher = more signal;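 also: score merges spot fluorescence intensity with its signal-to-noise ratio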
[2] = probe aDKK1 binding to arrayed compounds – biochemical, biotinylated probe, 635/667 nm fluorescence, primary screen (AID 1099); settings: small-molecule microarray, higher = more signal;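 also: score merges 667nm spot fluorescence with signal to noise across triplicate slides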
[3] = probe aCHRDL2 binding to arrayed compounds – biochemical, biotinylated probe, 635/667 nm fluorescence, primary screen (AID 1100); settings: small-molecule microarray, higher = more signal
[4] = change in splice reporter luminescence, either direction, cell-based, HEK293, spliceosome inhibition project, primary screen (AID 1101); settings: HEK293 splicing luciferase reporter, 24 h, higher = more signal, called active from +8 up or from −8 down;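 also: HEK293 cells carrying a splicing-competent luciferase reporter gene; test concentration not given here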
[5] = molecular target: Fibroblast growth factor 10 (Homo sapiens) (UniProt O15520); assay: compounds binding fibroblast growth factor 10 – biochemical, small-molecule microarray, 635 nm fluorescence, primary screen (AID 1102); settings: FGF10 binding, fluorescence 635 nm, higher = more signal
[6] = system: glycogen synthase kinase-3 (GSK3A per assay name; protocol says GSK3B); assay: compounds binding glycogen synthase kinase-3 – biochemical, small-molecule microarray, 635 nm fluorescence, GSK3A, primary screen (AID 1103); settings: fluorescence 635 nm, higher = more signal; also: the record names both GSK3A and GSK3B
[7] = molecular target: Epidermal growth factor receptor (Homo sapiens) (UniProt P00533); assay: compounds binding epidermal growth factor receptor – biochemical, small-molecule microarray, 635 nm fluorescence, primary screen (AID 1104); settings: EGFR binding, higher = more signal;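 also: score merges 667 nm emission intensity with spot signal to noise over triplicate slides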
[8] = molecular target: Follistatin-related protein 3 (Homo sapiens) (UniProt O95633); assay: compounds binding follistatin-related protein 3 – biochemical, small-molecule microarray, 635 nm fluorescence, primary screen (AID 1105); settings: FSTL3 binding, higher = more signal;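 also: score merges emission near 667 nm and signal to noise per printed spot across three slides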
[9] = molecular target: Dickkopf-related protein 1 (Homo sapiens) (UniProt O94907); assay: small molecules binding DKK1 protein – biochemical, small-molecule microarray, 635 nm fluorescence scan, primary screen (AID 1106); settings: higher = more signal;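 also: score merges emission near 667 nm with signal to noise over three replicate slides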
[10] = system: Inhibin beta A chain (activin A); assay: small molecules binding activin A – biochemical, small-molecule microarray, 635 nm fluorescence scan, primary screen (AID 1107); settings: INHBA, higher = more signal;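 also: mouse activin A protein probed at 4.33 µg/mL on printed slides; score merges bound-protein fluorescence near 667 nm with spot signal-to-noise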
[11] = system: Human papillomavirus type 1a protein E7 (residues 44-93); assay: small molecules binding HPV E7 44-93 – biochemical, small-molecule microarray, residues 44-93, 635 nm fluorescence, primary screen (AID 1108); settings: fluorescence 635 nm, higher = more signal;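 also: E7 fragment applied at 1 µg/mL in TBST for 1 h at 4 C; score combines spot fluorescence with its signal to noise ratio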
[12] = hepatitis C replication reporter changes, two-sided – Huh7 cells, luciferase reporter, HCV replication inhibitor project, primary screen (AID 1109); settings: Huh7 HCV replicon luciferase reporter, 48 h; higher = more signal;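 also: huh7 hepatoma cells harbouring a luciferase neomycin HCV replicon reporter; luciferase luminescence as measure of HCV replicon replication; test concentration not given here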
[13] = molecular target: Left-right determination factor 2 (Homo sapiens) (UniProt O00292); assay: small molecules binding LEFTY2 protein – biochemical, small-molecule microarray, 635 nm fluorescence scan, primary screen (AID 1110); settings: higher = more signal
[14] = molecular target: Calmodulin-1 (Homo sapiens) (UniProt P0DP23); assay: small molecules binding calmodulin-1 with EGTA – biochemical, small-molecule microarray, Cy5-labelled CALM1, profiling panel (AID 1111); settings: Cy5-CALM1 binding fluorescence, higher = more signal;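 also: labelled calmodulin applied in Tris saline Tween buffer holding calcium plus EGTA and DTT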
[15] = molecular target: Calmodulin-1 (Homo sapiens) (UniProt P0DP23); assay: small molecules binding Ca-loaded calmodulin-1 – biochemical, small-molecule microarray, Cy5-labelled CALM1, plus calcium, artefact control for SMM control-protein annotation, profiling panel (AID 1112); settings: Cy5-CALM1 binding fluorescence, higher = more signal;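 also: score merges spot fluorescence with signal to noise from triplicate slides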
[16] = probe aWnt5a binding to arrayed compounds – biochemical, biotinylated probe, 635/667 nm fluorescence, primary screen (AID 1113); settings: small-molecule microarray, higher = more signal;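 also: score merges 667 nm fluorescence intensity with signal-to-noise per printed feature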
[17] = probe aShh binding to arrayed compounds – biochemical, biotinylated probe, 635/667 nm fluorescence, primary screen (AID 1114); settings: small-molecule microarray, higher = more signal;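 also: probe is biotin-labelled aShh protein from a stem cell growth factor screen; measures binding of labelled protein to compounds printed on the slide; score merges feature fluorescence at 667 nm with signal-to-noise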
[18] = probe aNog binding to arrayed compounds – biochemical, biotinylated probe, 635/667 nm fluorescence, primary screen (AID 1115); settings: small-molecule microarray, higher = more signal;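 also: probe is biotinylated aNog protein used at 0.15 µg/mL for 1 h at 4 C; z-score combines 667 nm fluorescence of each spot with its signal to noise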
[19] = molecular target: Torsin-1A-interacting protein 1 (Homo sapiens) (UniProt Q5JTV8); assay: compound microarray binding of lysate hLAP1 – cell lysate, small-molecule microarray, COS7 lysate, 635/667 nm fluorescence, primary screen (AID 1116); settings: 635 nm fluorescence, higher = more signal
[20] = molecular target: Alpha-bungarotoxin (Bungarus multicinctus) (UniProt P60615); assay: compounds binding labelled alpha-BTX control protein – biochemical, small-molecule microarray, Alexa647 label, 635/667 nm fluorescence, artefact control for SMM control protein annotation, profiling panel (AID 1117); settings: alpha-BTX-A647 binding fluorescence, higher = more signal
Sequence of Alpha-bungarotoxin (Bungarus multicinctus) (P60615 whole entry, looked up): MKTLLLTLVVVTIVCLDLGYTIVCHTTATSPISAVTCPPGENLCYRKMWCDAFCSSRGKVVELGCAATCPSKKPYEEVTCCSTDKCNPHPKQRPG

Sequence of Epidermal growth factor receptor (Homo sapiens) (P00533 whole entry, looked up): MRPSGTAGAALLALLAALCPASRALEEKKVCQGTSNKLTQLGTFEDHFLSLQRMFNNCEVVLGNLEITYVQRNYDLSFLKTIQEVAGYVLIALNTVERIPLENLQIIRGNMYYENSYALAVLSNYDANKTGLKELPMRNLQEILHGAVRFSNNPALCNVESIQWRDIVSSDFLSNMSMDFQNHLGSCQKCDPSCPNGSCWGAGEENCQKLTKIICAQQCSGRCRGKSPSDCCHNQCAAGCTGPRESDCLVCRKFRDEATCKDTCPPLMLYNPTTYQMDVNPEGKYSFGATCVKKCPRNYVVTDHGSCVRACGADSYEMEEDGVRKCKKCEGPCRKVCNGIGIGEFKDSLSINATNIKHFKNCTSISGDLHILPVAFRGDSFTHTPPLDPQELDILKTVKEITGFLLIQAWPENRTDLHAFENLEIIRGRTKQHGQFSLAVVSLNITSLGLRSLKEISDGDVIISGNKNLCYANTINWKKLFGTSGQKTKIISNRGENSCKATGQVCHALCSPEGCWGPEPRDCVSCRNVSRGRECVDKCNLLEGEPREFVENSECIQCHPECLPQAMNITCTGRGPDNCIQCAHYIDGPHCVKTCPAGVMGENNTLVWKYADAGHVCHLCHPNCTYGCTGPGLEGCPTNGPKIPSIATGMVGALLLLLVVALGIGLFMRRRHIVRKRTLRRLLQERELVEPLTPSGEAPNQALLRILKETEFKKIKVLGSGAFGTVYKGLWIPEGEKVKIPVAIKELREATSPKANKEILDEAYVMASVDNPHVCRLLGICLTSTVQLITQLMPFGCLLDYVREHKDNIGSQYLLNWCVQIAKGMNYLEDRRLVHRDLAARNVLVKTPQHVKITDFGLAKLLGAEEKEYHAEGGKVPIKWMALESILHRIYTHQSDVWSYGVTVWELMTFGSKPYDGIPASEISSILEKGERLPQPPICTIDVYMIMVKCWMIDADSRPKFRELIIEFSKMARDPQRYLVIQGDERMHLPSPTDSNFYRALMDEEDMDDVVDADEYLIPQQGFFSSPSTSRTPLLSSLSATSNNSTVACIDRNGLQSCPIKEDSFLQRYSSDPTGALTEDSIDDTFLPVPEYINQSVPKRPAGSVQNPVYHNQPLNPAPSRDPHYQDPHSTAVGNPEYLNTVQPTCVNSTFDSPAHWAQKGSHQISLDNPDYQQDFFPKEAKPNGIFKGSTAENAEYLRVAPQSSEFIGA
Sequence of Left-right determination factor 2 (Homo sapiens) (O00292 whole entry, looked up): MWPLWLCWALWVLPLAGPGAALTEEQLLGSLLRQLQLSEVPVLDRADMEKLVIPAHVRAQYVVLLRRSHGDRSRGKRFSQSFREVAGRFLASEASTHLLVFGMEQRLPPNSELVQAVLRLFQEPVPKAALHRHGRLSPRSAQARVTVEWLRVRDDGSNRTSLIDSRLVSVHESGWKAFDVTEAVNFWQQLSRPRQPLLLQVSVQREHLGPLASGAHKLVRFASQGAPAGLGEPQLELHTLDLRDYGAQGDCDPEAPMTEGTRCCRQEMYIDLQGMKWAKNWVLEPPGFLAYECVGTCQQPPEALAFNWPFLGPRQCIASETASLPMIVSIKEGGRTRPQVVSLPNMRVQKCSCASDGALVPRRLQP
Sequence of Dickkopf-related protein 1 (Homo sapiens) (O94907 whole entry, looked up): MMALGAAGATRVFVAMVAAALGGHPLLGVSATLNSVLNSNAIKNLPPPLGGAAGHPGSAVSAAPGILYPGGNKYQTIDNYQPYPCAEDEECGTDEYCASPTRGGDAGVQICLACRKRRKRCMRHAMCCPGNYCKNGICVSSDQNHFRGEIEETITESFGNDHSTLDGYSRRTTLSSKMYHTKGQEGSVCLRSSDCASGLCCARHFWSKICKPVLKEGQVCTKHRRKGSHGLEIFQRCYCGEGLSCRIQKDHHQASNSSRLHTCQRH
Sequence of Follistatin-related protein 3 (Homo sapiens) (O95633 whole entry, looked up): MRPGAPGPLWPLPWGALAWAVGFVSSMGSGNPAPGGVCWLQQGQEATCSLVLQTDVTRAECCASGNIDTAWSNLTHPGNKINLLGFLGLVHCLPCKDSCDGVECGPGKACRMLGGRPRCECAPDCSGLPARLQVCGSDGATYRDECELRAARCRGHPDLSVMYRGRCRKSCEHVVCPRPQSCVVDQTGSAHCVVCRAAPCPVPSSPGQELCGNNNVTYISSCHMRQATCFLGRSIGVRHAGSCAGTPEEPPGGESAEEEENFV
Sequence of Torsin-1A-interacting protein 1 (Homo sapiens) (Q5JTV8 whole entry, looked up): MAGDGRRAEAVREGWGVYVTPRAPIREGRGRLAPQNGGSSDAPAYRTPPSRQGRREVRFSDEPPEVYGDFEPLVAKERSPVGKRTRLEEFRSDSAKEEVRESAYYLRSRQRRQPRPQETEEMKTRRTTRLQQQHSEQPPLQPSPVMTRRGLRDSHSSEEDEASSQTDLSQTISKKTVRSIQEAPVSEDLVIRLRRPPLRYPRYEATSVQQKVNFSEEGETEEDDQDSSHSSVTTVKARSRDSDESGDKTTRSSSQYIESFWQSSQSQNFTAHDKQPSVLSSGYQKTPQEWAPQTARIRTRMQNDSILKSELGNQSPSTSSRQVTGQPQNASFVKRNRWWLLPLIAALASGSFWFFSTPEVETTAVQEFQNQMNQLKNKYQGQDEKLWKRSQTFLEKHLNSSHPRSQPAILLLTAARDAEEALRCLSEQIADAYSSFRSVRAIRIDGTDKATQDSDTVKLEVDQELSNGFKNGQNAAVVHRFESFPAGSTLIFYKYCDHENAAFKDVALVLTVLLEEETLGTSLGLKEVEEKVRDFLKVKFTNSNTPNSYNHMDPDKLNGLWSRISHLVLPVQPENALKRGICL
Sequence of Fibroblast growth factor 10 (Homo sapiens) (O15520 whole entry, looked up): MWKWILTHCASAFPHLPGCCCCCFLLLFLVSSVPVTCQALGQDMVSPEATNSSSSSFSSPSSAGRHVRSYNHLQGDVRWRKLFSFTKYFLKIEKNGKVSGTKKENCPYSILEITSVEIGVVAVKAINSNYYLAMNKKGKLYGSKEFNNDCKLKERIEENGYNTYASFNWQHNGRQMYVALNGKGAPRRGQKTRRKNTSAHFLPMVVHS

SMILES | composite z-score [1] | composite z-score [2] | composite z-score [3] | z-score [4] | composite z-score [5] | composite z-score [6] | composite z-score [7] | composite z-score [8] | composite z-score [9] | composite z-score [10] | composite z-score [11] | z-score [12] | composite z-score [13] | composite z-score [14] | composite z-score [15] | composite z-score [16] | composite z-score [17] | composite z-score [18] | composite z-score [19] | composite z-score [20]
O=C1O[C@@H](c2ccccc2)[C@@H](c2ccccc2)N2[C@@H](c3ccccc3OCCO)[C@]3(C(=O)Nc4ccc(C#CCCO)cc43)[C@@H](C(=O)O)[C@H]12 | 1.58 | -0.878 | -0.721 | -2.02 (inactive) | 0.608 | 1.03 | -0.0589 | 0.14 | -0.167 | 1.24 | 1.42 | -1.99 | -0.28 | 1.04 | 0.734 | 0.385 | 0.633 | 1.32 | 1.17 | 2.53
COCCOC(=O)N1C(=O)[C@@]2(c3cc(C#CC4(O)CCCCCC4)ccc31)[C@H](c1ccc(OCCO)cc1)N1[C@H](c3ccccc3)[C@H](c3ccccc3)OC(=O)[C@H]1[C@@H]2C(=O)NC[C@H](O)c1ccccc1 | 0.933 | 0.0678 | 0.389 | -0.268 (inactive) | 1.18 | 1.29 | 0.258 | 0.432 | 0.208 | 0.527 | 1.44 | -2.32 | 0.358 | 1.28 | 0.311 | 0.0079 | -0.0289 | 0.385 | 1.26 | 2.17
CCCCCCc1nc(CCCc2cc3c(c(CCCCCC)n2)[Si](C(C)C)(C(C)C)O[C@H]3c2ccccc2)cc2c1[Si](C(C)C)(C(C)C)O[C@H]2c1ccccc1 | -0.509 | -0.259 | -0.21 | -1.11 (inactive) | 0.0736 | -0.401 | 0.123 | 0.0624 | 0.476 | 0.656 | 0.15 | -0.904 | 0.109 | 0.146 | -0.021 | -0.148 | -0.0626 | -0.213 | -0.0561 | 0.181
COC(=O)C1(C)C=C2C(=C(c3ccccc3)C(=O)C2C)CN1 (stereo not given) | 0.537 | 1.14 | 1.22 | 1.21 (inactive) | -0.174 | -0.824 | -0.709 | -1.29 | -1.16 | 1.45 | -1.06 | -0.546 | -1.3 | 0.29 | -0.0125 | -0.034 | -0.119 | 1.74 | 1.72 | -0.422
CO[C@@H]1COC(=O)CC=C[C@@H](C)[C@@H]2C=C[C@H](O)[C@@H](COC(=O)CCC[C@H]1C)O2 | 0.686 | -0.177 | -0.899 | -1.09 (inactive) | 0.375 | 0.329 | 1.21 | 1.11 | 1.25 | 1.45 | -1.05 | -1.96 | 1.31 | -0.859 | -1.7 | -0.0721 | 0.211 | -0.0755 | 0.962 | -0.394
COc1ccc(COC(=O)NN=C2C[C@@H](O)[C@@H](O)[C@@H]3[C@@H]4C(=O)N(Cc5ccc6c(c5)OCO6)C(=O)[C@@H]4CC[C@@H]23)cc1 | -0.454 | 0.911 | 1.39 | -1.36 (inactive) | -0.0715 | -0.52 | -0.451 | -0.226 | -0.539 | 0.556 | -0.743 | -0.404 | -0.218 | -0.389 | -0.252 | -0.0465 | 0.255 | 0.175 | 0.508 | 0.452
COC(=O)[C@@]1(Cc2ccc(F)cc2)[C@@H]2C(=CC(=O)[C@H]2CC(=O)C(=O)N(C)C)CN1C(=O)c1ccccc1 | 0.346 | 1.31 | 0.921 | -1.17 (inactive) | 0.625 | 1.29 | -0.0946 | 1.06 | -0.251 | 0.637 | 1.46 | -2.09 | 0.45 | 1.98 | 1.21 | 0.0839 | 1.21 | 0.896 | 1.52 | 0.954
